The results in this text go back to PubChem BioAssay (Tox21).

The structures appear in SMILES notation. Inconclusive results are not listed. A call without a number means that no potency is given here. The source made the active and inactive calls. The call rests on the fitted dose curve; in most records, active means well fitted inhibition curve with a large enough effect in the repeat runs; inconclusive means weak or mixed curves; inactive means no such curve, though single readings can be large or run the other way.
Potency means the concentration at half of the fitted maximal effect.

The target in the assay is Cytochrome P450 2C19 (Homo sapiens) (UniProt P33261). The assay can be described thus: Cytochrome P450 Family 2 Subfamily C Member 19 (CYP2C19) small molecule antagonists: luciferase reporter qHTS assay (AID 1671197). Further: nearly all actives have a fitted effect of over 65% in size. The note with it: P450-Glo CYP2C19 enzyme, luciferin luminescence, 1 h; series mostly up to 115 µM. The text has this: National Center for Advancing Translational Sciences [NCATS]
Sequence of Cytochrome P450 2C19 (Homo sapiens) (P33261 whole entry, looked up): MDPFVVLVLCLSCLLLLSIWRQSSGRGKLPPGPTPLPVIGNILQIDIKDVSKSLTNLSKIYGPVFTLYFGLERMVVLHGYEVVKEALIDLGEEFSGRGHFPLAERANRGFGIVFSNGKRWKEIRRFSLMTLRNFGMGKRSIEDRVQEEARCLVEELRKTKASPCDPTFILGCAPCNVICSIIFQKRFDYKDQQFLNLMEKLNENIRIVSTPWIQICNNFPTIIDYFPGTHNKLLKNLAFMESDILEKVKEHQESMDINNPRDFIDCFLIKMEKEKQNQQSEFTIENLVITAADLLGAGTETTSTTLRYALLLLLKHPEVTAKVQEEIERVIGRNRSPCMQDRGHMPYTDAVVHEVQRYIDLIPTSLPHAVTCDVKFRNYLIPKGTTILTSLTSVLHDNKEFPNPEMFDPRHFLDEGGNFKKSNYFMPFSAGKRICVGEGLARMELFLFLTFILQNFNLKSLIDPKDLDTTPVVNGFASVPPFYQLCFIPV
U.S. Environmental Protection Agency [EPA]
National Institutes of Environmental Health Sciences [NIEHS]
National Toxicology Program [NTP]
U.S. Food and Drug Administration [FDA]
Cytochrome P450 (CYP) enzymes are membrane-bound hemeproteins that play a key role in metabolism of drugs and xenobiotics. Evaluation of the effect of chemicals on CYP isozymes is useful to minimize the adverse drug reactions and toxicities in drug development process. Tox21 chemicals were tested for their effect on CYP enzyme activities by using P450-Glo (TM) screening systems (Promega Corporation, Madison, WI). These systems provide a luminescent method containing proluciferin substrates and are converted to luciferin products by CYP isozymes. The luciferin products formed are detected with a luciferin detection reagent, and the amount of light produced is proportional to CYP activity. P450-Glo (TM) CYP2C19 screening system (Catalog. No. V9880) was used to detect the compounds that interfere in CYP2C19 activity. The positive control compound used for CYP2C19 assay is ketoconazole (Sigma-Aldrich, St. Louis, MO).
Tox21 Assay Protocol Summary:
Two ul of enzyme-substrate mix was dispensed into medium binding white/solid 1536-well plates (Greiner Bio-One North America Inc., Monroe, NC) using a BioRaptr Flying Reagent Dispenser (FRD, Beckman Coulter, Brea, CA). Compounds dissolved in DMSO and positive control (ketoconazole) were transferred to the assay plates at 23 nl using a Pintool station (Wako, San Diego, CA). The assay plates were incubated at room temperature for 10 min. Then 2 ul of NADPH regeneration solution was added to each well of the assay plates using an FRD and incubated at 37C for 1 h. The reaction was stopped by adding 4 ul of detection reagent using an FRD and after 20 min incubation at room temperature the luminescence signal was measured using a ViewLux plate reader (Perkin Elmer, Shelton, CT). Data were expressed as relative luminescence units.
For the compound `N#C/C(=C1\SCC(c2ccccc2Cl)S1)n1ccnc1` (stereo not given), the Potency was 0.0776 µM (active). As for `CC(C)CCCCCOC(=O)CCCCC(=O)OCCCCCC(C)C`, the entry is “inactive”; as for `Cc1ccnc2ccccc12`, “inactive”; as for `OC/C(Br)=C(\Br)CO`, 31.5 µM (active).

Turning to `CCOC(=O)/C=C/C(=O)O`, the Potency entry is “inactive”. The value for `CC1(C)O[C@@H]2C[C@H]3[C@@H]4CCC5=CC(=O)C=C[C@]5(C)[C@H]4[C@@H](O)C[C@]3(C)[C@]2(C(=O)CO)O1` was “inactive”. For `Cc1occc1C(=O)Nc1ccc(C(=O)N2CCC(F)(F)/C(=C\C(=O)N3CCC(N4CCCCC4)CC3)c3ccccc32)cc1`, the Potency entry was “inactive”. Consider `O=C(CCCCCCCCC#CI)Oc1ccccc1`, for which the Potency result is “inactive”.

On to `CCCCC(=O)O[C@]1(C(=O)CO)[C@@H](C)C[C@H]2[C@@H]3CCC4=CC(=O)C=C[C@]4(C)[C@@]3(F)[C@@H](O)C[C@@]21C`, for which the Potency was 79.6 µM (active).

As for `CC(C)(C)C(=O)C(Oc1ccc(Cl)cc1)n1ccnc1` (stereo not given), the Potency was 1.38 µM (active).

In the case of `CCCCC(=O)O[C@]1(C(=O)CO)CC[C@H]2[C@@H]3CCC4=CC(=O)CC[C@]4(C)[C@H]3[C@@H](O)C[C@@]21C`, the Potency result was “inactive”. On to `CC(N)CN` (stereo not given), for which the Potency was 60.5 µM (active). Turning to `CCN(Cc1cccc(S(=O)(=O)O)c1)c1ccc(C(=C2C=CC(=[N+](CC)Cc3cccc(S(=O)(=O)[O-])c3)C=C2)c2ccccc2)cc1`, the Potency was 62.8 µM (active).

For `C[N+](C)(C)CCOC(N)=O`, the Potency result is “inactive”. Turning to `O=[N+]([O-])c1cccc(S(=O)(=O)NCCNS(=O)(=O)c2cccc([N+](=O)[O-])c2)c1`, the Potency was 3.09 µM (active). `O=S1OCCO1`: the Potency result is “inactive”. The value for `C[N+]1(C)CCC(=C(c2ccccc2)c2ccccc2)CC1` was “inactive”; that for `N#C[C@@H]1C[C@@H]2C[C@@H]2N1C(=O)[C@@H](N)C12CC3CC(CC(O)(C3)C1)C2` was “inactive”.

On to `CCOC(=O)c1ccccc1C`, for which the Potency result is “inactive”. As for `Nc1ccc(S(=O)(=O)O)c(N)c1`, the Potency is 31.7 µM (active). Turning to `CC(CCO)CCc1ccccc1` (stereo not given), the Potency is 7.96 µM (active). `CCOC(=O)[C@@H](C)Oc1ccc(Oc2nc3ccc(Cl)cc3o2)cc1`: the Potency is 79.6 µM (active). As for `C[C@]12CCC(=O)C=C1C=C[C@@H]1[C@@H]2CC[C@@]2(C)[C@H]1CC[C@@]21CCC(=O)O1`, the Potency is 1.1 µM (active). Consider `Nc1nccs1`, for which the Potency entry was “inactive”. As for `CCOC(=N)CC(=O)OCC`, the entry is “inactive”. With `CO[C@H]1O[C@H](CO)[C@@H](O)[C@H](O)[C@H]1O`, the Potency result is “inactive”. The value for `COC(=O)c1cc(S(N)(=O)=O)ccc1OC` was “inactive”; that for `CC(C)CCCCCCOC(=O)CCCCC(=O)OCCCCCCC(C)C` was “inactive”. Take `ON(Cc1ccccc1)Cc1ccccc1`: the Potency was 7.1 µM (active).

Turning to `O=C(CCCN1CCC(O)(c2ccc(Br)cc2)CC1)c1ccc(F)cc1`, the Potency result is “inactive”.

On to `CN1CCN(CCCN2c3ccccc3Sc3ccc(S(=O)(=O)N(C)C)cc32)CC1`, for which the Potency result is “inactive”. In the case of `CCOC(=O)C(C)Oc1ccc(Oc2nc3ccc(Cl)cc3o2)cc1` (stereo not given), the Potency was 31.7 µM (active). With `Fc1c(F)c(F)c(Br)c(F)c1F`, the Potency result is “inactive”.

As to `CN(C)C(=O)Nc1ccc(Oc2ccc(Cl)cc2)cc1`, the Potency is 17.8 µM (active). As for `COc1cc2c(cc1OC)-c1cc(=Nc3c(C)cc(C)cc3C)n(C)c(=O)n1CC2`, the Potency is 17.4 µM (active). In the case of `CNCCCC1c2ccccc2C=Cc2ccccc21`, the Potency entry was “inactive”. On to `O=C(c1ccc(O)cc1)c1ccc(Cl)cc1`, for which the Potency was 18.2 µM (active). For the compound `CCC(C(=O)OCCOCCN(CC)CC)c1ccccc1` (stereo not given), the Potency entry is “inactive”. With `CCCCCCCCCOC(C)=O`, the Potency result was “inactive”.

`Cc1ccc(Nc2nccc(N(C)c3ccc4c(C)n(C)nc4c3)n2)cc1S(N)(=O)=O`: the Potency result is “inactive”.
